Hits are enriched below; roughly 19% of the tested compounds scored in any of these assays.
Chronic BCR inh = chronic active BCR signaling inhibition; ABC-DLBCL IkBa-CBG/CBR reporter, luminescence ratio, 4 h; Potency, µM (doses to about 46.1 µM), without a hit: top-dose activity change, negative = inhibition, usual class: inhibitors; 0.05% of 340,000 active; AID 493014; active = well fitted inhibition curve with a large enough effect in the signal ratio, with a control signal flat, not every such curve was filed as active; inconclusive = small, poorly fitted or top-dose-only effect, or effect the other way, or a change in a side signal; the % refers to the signal ratio;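 also: potency is read from the fitted curve at half-maximal effect; plate controls were basal doxycycline-induced cells for no effect and cells given 10 µM MG132 for full effect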
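TMD8 ABC-DLBCL cells carrying doxycycline-inducible green luciferase fused to IkappaBalpha plus unfused red luciferase were exposed to compounds (up to 46 uM) for 4 hrs at 37C. Activity came from the overlap-corrected green/red luminescence ratio.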
MCF10A rereplic = inducers of DNA re-replication in MCF 10A breast cells. MCF 10A DNA re-replication, Hoechst nuclear intensity, 48 h. 2.9% of 350,000 active. Potency, µM (doses to about 46.1 µM), for the others: at the highest dose activity, positive = re-replication, usual class: activators. AID 624296; also: potency is read from the fitted curve at half-maximal effect; % of control where 0% means no effect; nearly all actives have a fitted effect of over 50% in size
IL1B secr inh = inhibitors of inflammasome signaling (IL-1 beta secretion); THP-1 LPS/ATP IL-1B secretion, AlphaLISA, 16 h; hits give low values; activity change, % at 57.5 µM; 4.7% of 360,000 active; AID 743279; in the data active = activity change below about -50%; inconclusive = mostly about -30% to -49%; also: % is scaled to controls: 0 for no effect and ±100 for the full control effect
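Secreted IL-1B measured by AlphaLISA bead assay after 16 h compound exposure of THP-1 cells; compounds (final up to 57.5 uM) added 1 h before LPS (250 ng/mL) and ATP (1.25 mM) stimulation; lower signal means less secretion.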
SW480 rerep = inducers of DNA re-replication in SW480 colon cancer cells. SW480 DNA re-replication, Hoechst DNA content imaging, 48 h. Potency, µM (titrated, usually from 46.1 µM), for the others: top-dose re-replication activation, hits mostly activators. 1.8% of 340,000 active. AID 624297; also: potency is read from the fitted curve at half-maximal effect; % of control where 0% means no effect; nearly all actives have a fitted effect of over 55% in size
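Image-based read-out: total Hoechst fluorescence of nuclei (405 nm excitation, 500-530 nm emission), with hits raising the fraction of high-intensity nuclei. SW480 colon cells incubated 48 hr with compounds at 37 C.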
TDP1 cell CPT = growth inhibition of DT40 Tdp1-/-;hTDP1 cells with camptothecin (screen for TDP1 inhibitors); chicken DT40 Tdp1-/-;hTDP1 cells + 20 nM CPT, ATP luminescence, 48 h; Potency, µM (highest dose often 46.2 µM), for inactives: at the highest dose activity change, negative = growth inhibition, usual class: inhibitors; 12% of 420,000 active; AID 686979; also: potency is read from the fitted curve at half-maximal effect; % is scaled to controls: 0 for no effect and ±100 for the full control effect; nearly all actives have a fitted effect of over 55% in size
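Cell growth measured by CellTiter-Glo luminescence after a minimum 48 h, 37 C compound exposure with 20 nM CPT in Tdp1-knockout DT40 cells stably expressing hTDP1, seeded 400/well; qHTS titration format.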
DT40 TDP1 no CPT = qHTS for Inhibitors of human tyrosyl-DNA phosphodiesterase 1 (TDP1): qHTS in cells in absence of CPT | DT40 Tdp1-/- hTDP1 cells, no CPT, ATP luminescence, 48 h | Potency, µM (top dose mostly 46.2 µM), without a hit: at the top dose activity change, negative = growth inhibition, hits mostly inhibitors | 15% of 420,000 active | AID 686978, 2013; also: potency is read from the fitted curve at half-maximal effect; % is scaled to controls: 0 for no effect and ±100 for the full control effect; nearly all actives have a fitted effect of over 55% in size
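Growth kinetics read by CellTiter-Glo luminescence after ≥48 hr at 37 °C. Cells: DT40 Tdp1-/- stably carrying human TDP1, 400 per well, compound exposure in the absence of CPT (DMSO vehicle).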
Active calls of the source: *; i = inactive; ? = inconclusive; . = no result shown; [ ] = dose if it differs, or a comment. Unless noted, calls follow the shape of the dose curve; as a rule, active = well fitted curve in the direction sought with a large enough effect; inconclusive = small, poorly fitted or top-dose-only effect, or another doubt; inactive = no such curve, though single readings can be large; an effect the other way counts as inactive or inconclusive.

SMILES	Chronic BCR inh	MCF10A rereplic	IL1B secr inh	SW480 rerep	TDP1 cell CPT	DT40 TDP1 no CPT
CSc1ccc(C2c3c(oc4cc(C)cc(C)c4c3=O)C(=O)N2CCO)cc1 (centres undefined)	.	.	.	.	?	23µM*
Cc1noc(C)c1-c1nccc(NCc2cccnc2)n1	.	.	.	.	6%	-1%
Cc1nc(-c2cccc(S(=O)(=O)N3CC(C)OC(C)C3)c2)cs1 (centres undefined)	3%	-2%	5	-3%[9.22 µM]	?	-21%
COC(=O)c1c(O)c2ccccc2[nH]c1=O	?	6%	-13	7%	-2%	-4%
CCOC(=O)C1=C(C)N=c2s/c(=C\c3ccc(OCC(=O)O)cc3)c(=O)n2C1c1ccc(Cl)cc1 (centres undefined)	9%	18µM*	-8	-56%[1.84 µM]	?	?
Cc1ccc(CN2CCSc3ccc(C(=O)N4CCN(c5ccc(Cl)cc5)CC4)cc32)cc1	.	.	.	.	15µM*	21µM*
CCN(CC)C(=O)c1sc(NC(=O)c2ccoc2C)c(C(=O)OC)c1C	-2%	10%	?	5%	?	21µM*
O=C(Nc1c2c(nn1-c1ccccc1)CS(=O)(=O)C2)c1ccccc1Br	-1%	6%	i	-6%	0%	3%
COc1ccc(OC)c(NC(=O)Nc2cc(NC(=O)Nc3cc(OC)ccc3OC)c(C)nc2C)c1	-1%	-2%	56	?	-9%	?
COc1ccc(C=O)cc1OS(=O)(=O)c1ccc(NC(C)=O)cc1	18µM*	?	20	18µM*	?	3.7µM*
CC(=O)Nc1ccc(N(C(=O)c2ccco2)C(C(=O)NC2CCCCC2)c2ccccc2)cc1 (centres undefined)	2%	-2%	-53*	-13%	-14%	?
COc1ccc(CCN2C(=O)CC(NNc3ccc([N+](=O)[O-])cc3)C2=O)cc1OC (centres undefined)	-5%	-2%	-6	-2%	21µM*	21µM*
CCOC(=O)C1(Cc2ccc(Cl)cc2)CCN(C(=O)c2sc(C)nc2C)CC1	-7%	?	?	3%	12µM*	9.2µM*
COc1ccc(NC(=O)c2sc3nc(-c4ccc(OC)cc4)cc(C(F)(F)F)c3c2N)cc1	.	.	.	.	2.9µM*	1.8µM*
O=C(C1CCN(c2ncnc3c2sc2cccc(F)c23)CC1)N1CCOCC1	9%	-13%	2	-13%	12µM*	29µM*
O=c1/c(=C/c2cn(-c3ccccc3)nc2-c2ccc(F)cc2)sc2nc3ccccc3n12	0%	.	.	.	.	.
COc1ccc(Cn2c(/C=C/c3ccccc3)nc3ccccc32)cc1	7%	?	-78*	?	?	-27%
CCCS(=O)(=O)NCc1c(C)ncc2c1CCN(C(=O)c1cccc(-c3ccccc3F)c1)C2	.	.	.	.	7%[9.04 µM]	?
CCCC1=Nc2cc(C(=O)NCCCOC(C)C)ccc2Sc2ccccc21	?	2.6µM*	41	5.8µM*	4.6µM*	4.1µM*
Cc1ccc(CNCc2ccccc2Cl)cc1	?	2%	-6	-3%	-3%	?
CCN1CCN(c2nc(-c3ccccc3Cl)nc3ccccc23)CC1	1%	1%	-14	-13%	-20%	?
Cc1sc2ncnc(N3CCC(C)CC3)c2c1C	0%	?	22	-4%	?	?
Cc1ccc(C)c(N2CCN(C(=O)CCC(=O)N3CCOc4ccc(Cl)cc43)CC2)c1	?	14%	-14	4%	15µM*	26µM*
COc1cc(OC)c(/C=N/n2c(C)nnc2C)c(OC)c1	-6%	26µM*	0	-120%	2%	?
Cc1cccc([C@@H]2CN(C)CCc3c2cc(O)c(O)c3Cl)c1	.	.	.	.	-66%	?
SMILES	Chronic BCR inh	MCF10A rereplic	IL1B secr inh	SW480 rerep	TDP1 cell CPT	DT40 TDP1 no CPT
CC1CCN(Cc2c(C(=O)N/N=C/c3cc(Br)ccc3O)nnn2-c2nonc2N)CC1	-1%	2%	110	?	5.8µM*	5.8µM*
O=C(NCCCN1CCOCC1)c1cc(-c2ccc(Cl)c(Cl)c2)on1	-27%	-2%	-12	-10%	?	16µM*
COc1cccc(-c2nc(CS(=O)(=O)CC(=O)NCCc3ccc(OC)cc3OC)c(C)o2)c1	?	3%	?	-2%	18µM*	23µM*
C[C@H](CO)N1C[C@H](C)[C@@H](CN(C)Cc2ccc(Cl)c(Cl)c2)Oc2ccc(NC(=O)Cn3cnnn3)cc2C1=O	-3%	3%	-7	-1%	?	-2%
CC(=O)NC(CC(=O)N(C)C1CCCCC1)c1ccccc1 (centres undefined)	17%	-6%	39	-10%	2%	-4%
CCOC(=O)CN1N=C(/C=C/c2ccc(C)cc2)CCC1=O	0%	13%	-2	14%	-15%	?
COc1ccc(-c2c3c(nc4sc(C(=O)Nc5cccc(OC)c5)c(N)c24)CC(C)(C)CC3=O)cc1	.	.	.	.	?	13µM*
O=C(CC(c1ccccc1)c1ccccc1O)NCCc1ccccc1 (centres undefined)	2%	7%	-51*	-2%	-3%	?
Cn1ncc2c(NNC(=O)C3CCCCC3)ncnc21	-18%	6%	-12	-10%	24%	12%
COc1ccc([C@@H]2[C@@H]3C(=O)N(C(C)(C)C)C(=O)[C@@H]3[C@]3(Cc4ccccc4)C(=O)N(c4ccc(Br)cc4)C(=O)N23)cc1	12%	0%	0	-9%	23µM*	23µM*
CCCN(CCC)S(=O)(=O)c1cc2c3c(c1)CCN3C(=O)CC2	6%	-2%	-14	?	-15%	0%
O=C(c1cnccn1)N1CCC2(CC1)CCN(C(c1ccccc1)c1ccccc1)CC2	.	.	.	.	-4%	?
Cc1ccccc1NC(=O)COC(=O)c1ccc(S(=O)(=O)N2CCCC2)cc1	-2%	0%	15	6%	13%	27%
CCCCNC(=O)O[C@@H]1C[C@@H]2CCN3C(=O)CCC[C@H]([C@H]1CC)[C@H]23	-2%	10%	9	-12%	14µM*	10µM*
CC1(C)S[C@@H]2[C@H](NC(=O)[C@H](N)c3ccccc3)C(=O)N2[C@H]1C(=O)OC1OC(=O)c2ccccc21 (some centres undefined)	2%	1%	-56*	-43%	12µM*	8.2µM*
O=C(Nc1cc(-c2ccccc2)sc1C(=O)O)c1cccc(F)c1	-22%	2%	-8	3%	?	15µM*
CCC(CO)NCc1ccc(OCC(O)c2ccccc2)c(OC)c1 (centres undefined)	1%	27%	2	-23%	6%	13%

Source: PubChem (National Center for Advancing Translational Sciences (NCATS))
